Bioassay records: PubChem, National Center for Advancing Translational Sciences (NCATS)
SW480 rerep: DNA re-replication induction in SW480 cells; SW480 DNA re-replication, Hoechst DNA content imaging, 48 h; 1.8% of 340,000 active; Potency, µM (series often up to 46.1 µM), for the others: top-dose re-replication activation, usual class: activators; note: % of control where 0% means no effect; nearly all actives have a fitted effect of over 55% in size
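Treated cells incubate 48 hr (37 C, 5% CO2), are stained 40 min with Hoechst, and nuclear fluorescence is enumerated; a rise in nuclei with high DNA signal marks re-replication.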
TSG101-PTAP inh: blocks PTAP/TSG101 interaction to inhibit HIV-1 budding | Q99816 | Fluorescence polarization, FITC-PTAP peptide / Tsg101 binding | Potency, µM (series often up to 115 µM), inactives show at the top dose activity change, negative = inhibition, hits mostly inhibitors | 340,000 tested, under 10 active | AID 493005; active = well fitted inhibition curve with a large enough effect in the main read-out, with a control signal flat, not every such curve was filed as active; inconclusive = small, poorly fitted or top-dose-only effect, or effect the other way, or a change in a side signal; inactive = no such curve, though single readings can be large or run the other way; note: % of control where 0% means no effect
Target sequence (Q99816 whole entry, looked up): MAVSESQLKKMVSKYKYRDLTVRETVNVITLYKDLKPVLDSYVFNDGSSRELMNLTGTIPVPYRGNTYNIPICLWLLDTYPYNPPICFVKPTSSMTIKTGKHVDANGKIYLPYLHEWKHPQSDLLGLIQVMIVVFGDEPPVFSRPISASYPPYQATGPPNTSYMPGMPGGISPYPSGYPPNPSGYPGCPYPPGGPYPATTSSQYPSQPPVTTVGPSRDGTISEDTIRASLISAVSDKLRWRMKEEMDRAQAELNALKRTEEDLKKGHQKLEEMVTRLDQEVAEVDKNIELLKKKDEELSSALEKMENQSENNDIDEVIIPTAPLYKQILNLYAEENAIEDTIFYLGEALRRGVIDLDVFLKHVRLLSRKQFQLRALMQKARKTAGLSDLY
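Steps: Tsg101 binding domain dispensed (10 uM final), compounds pinned in DMSO, FITC-labeled PTAP-motif peptide added (50 nM final); after 20 min binding at room temperature, polarization measured.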
KB-V1 MDR tox: kills drug-selected multidrug resistant KB-V1 cells | KB-V1 MDR cells viability, CellTiter-Glo, 72 h | Potency, µM (titrated, usually from 46.1 µM), usual class: cytotoxic | 3.4% of 400,000 active; note: % is set by controls: 0 for no effect and ±100 for the full control effect; nearly all actives have a fitted effect of over 60% in size
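KB-V1 MDR subline cells in DMEM (phenol-red free, 10% FBS) exposed to compounds in qHTS concentration series for 72 h at 37 degrees C. Viability read by CellTiter-Glo luminescence; concentration-effect curves fitted after normalization and correction.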
MCF10A rerep: induces DNA re-replication in MCF 10a normal breast cells. MCF 10A DNA re-replication, Hoechst nuclear intensity, 48 h. Potency, µM (top dose mostly 46.1 µM), inactives show at the highest dose activity, positive = re-replication, hits mostly activators. 2.9% of 350,000 active. AID 624296; note: % of control where 0% means no effect; nearly all actives have a fitted effect of over 50% in size
RGS4 inhibitor: blocks human RGS4-accelerated GTP hydrolysis | Transcreener GDP fluorescence polarization, RGS4-accelerated GTP hydrolysis | Potency, µM (highest dose often 114 µM), for inactives: top-dose activity change, negative = inhibition, most hits filed as inhibitors | 0.039% of 390,000 active | AID 504845; note: % is set by controls: 0 for no effect and ±100 for the full control effect; nearly all actives have a fitted effect of over 75% in size
Target sequence (P49798 whole entry, looked up): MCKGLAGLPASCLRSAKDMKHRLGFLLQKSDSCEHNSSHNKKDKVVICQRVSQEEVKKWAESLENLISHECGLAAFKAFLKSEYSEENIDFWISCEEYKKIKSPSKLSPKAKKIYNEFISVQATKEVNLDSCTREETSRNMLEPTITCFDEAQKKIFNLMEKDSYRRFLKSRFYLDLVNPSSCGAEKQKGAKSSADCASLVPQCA
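MLSMR compounds (23 nl, pin-transferred) preincubated 10 min at room temperature with a 500nM (2x) first reagent, then RGS4 at 900nM (2x) plus Transcreener GDP mix added; fluorescence polarization (620/688 nm) read before and after 90 min at 30 °C.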
KB-3-1 cytotox: KB-3-1 parental cell cytotoxicity. KB-3-1 viability, CellTiter-Glo ATP luminescence, 72 h. Potency, µM (titrated, usually from 46.1 µM), most hits filed as cytotoxic. 1.4% of 400,000 active; note: % is set by controls: 0 for no effect and ±100 for the full control effect; nearly all actives have a fitted effect of over 60% in size
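Cytotoxicity measured as CellTiter-Glo luminescence after 72 h at 37 C. Compound titrations were pinned onto drug-naive KB-3-1 parental adenocarcinoma cells grown in DMEM with 10% FBS, and normalized data fitted to concentration-response curves.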
* hit, by the source's call; i = inactive; ? = inconclusive; / = no result given; ! = not active in a repeat; [ ] = dose if it differs, or a comment. The list is not random: actives were taken first. Their share in the collection is about 6.6%. Unless noted, calls come from the whole dose curve; as a rule, active = well fitted curve in the direction sought with a large enough effect; inconclusive = small, poorly fitted or top-dose-only effect, or another doubt; inactive = no such curve, though single readings can be large; an effect the other way counts as inactive or inconclusive. Potency is the fitted concentration of half-maximal effect.

SMILES	SW480 rerep	TSG101-PTAP inh	KB-V1 MDR tox	MCF10A rerep	RGS4 inhibitor	KB-3-1 cytotox
COc1ccc(Cl)cc1NC(=O)Cn1c2ncccc2c(=O)n1-c1ccc(C)c(C)c1	/	/	/	/	-4%	/
COc1cc(C2Sc3ccccc3NC3=C2C(=O)OC3)cc(OC)c1OC (stereo unspecified)	?	-8%	i	?	-17%	23µM*
CC(=O)Nc1ccc(C(=O)OCC(=O)NC(=O)NCc2ccccc2)cc1	/	/	i	/	/	i
COc1ccc(NC(=O)C(C)n2nc(-c3ccc(C)c(C)c3)ccc2=O)cc1OC (stereo unspecified)	/	/	i	/	-15%	i
N[C@@H](Cn1cc(F)c(=O)[nH]c1=O)C(=O)O	/	/	/	/	i	/
COc1ccc(N(C(=O)Cc2cccs2)C(C(=O)NC2CCCC2)c2ccncc2)cc1 (stereo unspecified)	-2%	1%	?	-1%	-6%	i
O=C(c1ccco1)N(CCCN1CCOCC1)c1nc(-c2ccc(Cl)cc2)cs1	?	-6%	i	10µM*	-9%	i
Cc1ccc(NC(=O)NCc2nc3ccccc3n2C)cc1	21µM*	-2%	i	?	6%	i
CSCCC(NS(=O)(=O)c1ccc(Cl)cc1)C(=O)N1CCN(c2ccccc2)CC1 (stereo unspecified)	3%	-3%	15µM*	-2%	-31%	i
Cc1n[nH]c(C)c1S(=O)(=O)N1CCCC(C(=O)NCc2ccc(F)cc2)C1 (stereo unspecified)	-59%	1%	i	0.73µM*	20%	i
Cc1nn(-c2ccccc2)c(Cl)c1CN(C(=O)CCl)c1ccc(Cl)cc1	3.3µM*	-3%	21µM*	?	-19%	?
CC(C)(C)NC(=O)COc1ccc(CNCc2ccccn2)cc1	-2%	-9%	i	16µM*	29%	i
CCOC(=O)C1CCN(C(=O)CN(C)S(=O)(=O)c2cc(C)ccc2OC)CC1	2%	0%	23µM*	1%	-6%	i
O=C(/C=C/c1ccc(Cl)cc1)c1ccc([N+](=O)[O-])o1	?	-5%	?	8.2µM*	-40%	?
CN(C)C(=O)N1CCC(C(=O)NC2CCCCCCC2)CC1	8.2µM*	-4%	i	?	5%	i
S=c1[nH]nc(-c2cc3c(s2)-c2ccccc2CC3)o1	8.2µM*	-12%	i	?	-16%	i
Cc1cc(C(=O)CSc2nc3ccc(Cl)cc3[nH]2)c(C)n1Cc1ccco1	-6%	1%	21µM*	?	-23%	i
CCN(CCCN(C)C)c1ccc(/C=C/c2ccnc3ccccc23)cc1	/	/	?	/	/	i
Cc1nc2[nH]c(=S)n(C)c(=O)c2nc1C	26µM*	-3%	i	0%	-9%	i
CCOC(=O)c1nn(-c2ccc(F)cc2)cc1O	3%	1%	i	-7%	-16%	i
Cn1c(=O)oc2cc(S(=O)(=O)NCCC(=O)NCCc3ccc(Cl)cc3)ccc21	7%	-10%	i	4%	-18%	16µM*
CCOC(=O)c1ccc2nc(C)cc(Nc3ccc(OC(C)C)cc3)c2c1	/	/	?	/	10%	i
Cc1cc2nc(-c3ccc(SCc4ccc(C(=O)O)cc4)nc3)[nH]c2cc1C	?	-5%	i	12%	?	?
Cc1cc(=O)n(CC(=O)N2CCCc3ccccc32)c2c1c(C)nn2-c1cccc(F)c1	/	/	i	/	-4%	i
O=c1c(=O)n(-c2ccccc2)ccn1Cc1c(F)cccc1Cl	/	/	/	/	-10%	/
SMILES	SW480 rerep	TSG101-PTAP inh	KB-V1 MDR tox	MCF10A rerep	RGS4 inhibitor	KB-3-1 cytotox
COc1cc(/C=C/C(=O)OCC(=O)Nc2ccccc2Sc2ccc(Cl)cc2)ccc1O	13%	0%	?	21µM*	-1%	i
CCOc1ccc(NC(=O)CN(C)C(=O)c2ccccc2OCCOc2ccccc2)cc1OCC	0%	-3%	2.3µM*	10%	1%	i
CCN(C(=O)CSc1nc2n[nH]c(C)c2c(=N)n1-c1ccc(Cl)c(C)c1)c1cccc(C)c1	?	0%	?	8.2µM*	6%	?
COc1ccccc1N1CCN(C(=O)Cn2ncc3c2-c2cc(C)ccc2OC3)CC1	/	/	i	/	14%	i
CC1(C)CC(=O)C(C(C2=C(O)CC(C)(C)CC2=O)c2ccc(Br)s2)C(=O)C1 (stereo unspecified)	?	0%	21µM*	13µM*	?	?
CCC(C)C(=O)Nc1nc(C)c(-c2csc(Nc3ccc(Cl)cc3)n2)s1 (stereo unspecified)	9%	-2%	i	?	?	6.5µM*
COc1ccc(Nc2ncc3c(n2)CCN(Cc2cccc(F)c2F)C3)c(OC)c1	/	/	i	/	8%	?
CC(C)(C)c1ccc(C(=O)Nc2cccc([N+](=O)[O-])c2)cc1	-79%	-4%	12µM*	?	-5%	?
Cc1ccc(C(=O)/C=C/C(=O)c2ccc(C)cc2)cc1	-3%	-5%	i	3.7µM*	-116%	i
Cc1cc2nc(-c3ccc(OCc4ccc(F)cc4)cc3)cc(C(F)(F)F)n2n1	/	/	i	/	-10%	i
CCOc1ccccc1N(C)C(=O)c1c2c(nc3ccccc13)C(=O)N(C1CCCCC1)C2	/	/	i	/	-22%	i
Cc1cccc(OCC(=O)NCc2ccccc2)c1	4%	0%	i	-2%	-4%	i
CCc1ccc(Cn2c(CNS(=O)(=O)c3ccc(F)c(Cl)c3)nc3cccnc32)cc1	/	/	/	/	15%	/
Clc1ccc(-c2cn3c(n2)-c2ccccc2C3)cc1Cl	-2%	-1%	15µM*	-2%	-4%	i
O=C(O)Cc1sc(Nc2cccc3ccccc23)nc1-c1ccc(Cl)cc1	5%	0%	i	7.3µM*	-23%	i
C=CCc1cccc(/C=N/NC(=O)CNc2cccc3ccccc23)c1O	?	-5%	i	?	-31%	?
COC(=O)c1ccccc1NC(=O)CSc1nc2ccccc2nc1Cc1ccc(F)cc1	/	/	?	/	0%	i
CC(=O)Nc1ccc(SCCN2CCN(C)CCC2=O)cc1	/	/	/	/	-17%	/
